Reference: PubChem BioAssay (NCATS)
Records with an inconclusive call do not appear. Active and inactive are the calls of the source. The call rests on the fitted dose curve; in most records, active means well fitted cell-killing curve with a large enough effect; inconclusive means small, poorly fitted or top-dose-only effect, or effect the other way; inactive means flat fitted curve, though single readings scatter.

Columns and labels:
Assay in all cases: Primary qHTS to identify gynecologic anti-cancer compounds using libraries of approved drugs and bioactive compounds (AID 1345084); further: nearly all actives have a fitted effect of over 55% in size
C33A = conditions: Gynecologic cancer cell panel viability, ATPlite luminescence, 48 h; series mostly up to 57.5 µM
In short: (§1)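 In this quantitative HTS, cell killing is estimated from loss of ATP-dependent luciferase light. Cells see five compound concentrations over a 48 h exposure.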

CAOV3 = conditions: Gynecologic cancer cell panel viability, ATPlite luminescence, 48 h; series mostly up to 57.5 µM
In short: as §1

CASKI = conditions: Gynecologic cancer cell panel viability, ATPlite luminescence, 48 h; series mostly up to 57.5 µM
In short: as §1

Es-2 = conditions: Gynecologic cancer cell panel viability, ATPlite luminescence, 48 h; series mostly up to 57.5 µM
In short: as §1

HeLa = conditions: Gynecologic cancer cell panel viability, ATPlite luminescence, 48 h; series mostly up to 57.5 µM
In short: as §1

Hek293T = conditions: Gynecologic cancer cell panel viability, ATPlite luminescence, 48 h, control line for the selectivity index; series mostly up to 57.5 µM
In short: as §1

JEG-3 = conditions: Gynecologic cancer cell panel viability, ATPlite luminescence, 48 h; series mostly up to 57.5 µM
In short: as §1

OV90 = conditions: Gynecologic cancer cell panel viability, ATPlite luminescence, 48 h; series mostly up to 57.5 µM
In short: as §1

PA-1 = conditions: Gynecologic cancer cell panel viability, ATPlite luminescence, 48 h; series mostly up to 57.5 µM
In short: as §1

SKOV3 = conditions: Gynecologic cancer cell panel viability, ATPlite luminescence, 48 h; series mostly up to 57.5 µM
In short: as §1

Tov-21-G = conditions: Gynecologic cancer cell panel viability, ATPlite luminescence, 48 h; series mostly up to 57.5 µM
In short: as §1

Tov112D = conditions: Gynecologic cancer cell panel viability, ATPlite luminescence, 48 h; series mostly up to 57.5 µM
In short: as §1

Measured: Potency

C=C1C(=O)O[C@H]2C1CCC(C)=C1C(=O)C=C(C)[C@@]12O (stereo not given in full)
inactive: all assays above

O=C(NC[C@H]1CN(c2ccc(N3CCOCC3=O)cc2)C(=O)O1)c1ccc(Cl)s1
inactive: all assays above

CC(C)Oc1ccc(-c2cnc3c(-c4ccnc5ccccc45)cnn3c2)cc1
inactive: all assays above

CNCCN1CCC(c2cc(CN(C)C(=O)c3cccc(Oc4ccccc4)c3)ccn2)CC1
inactive: all assays above

Fc1ccc(N2CCN(CCC3OCCc4ccccc43)CC2)cc1 (stereo not given)
inactive: all assays above

CN1CCN(C(=O)CN[C@@H]2C[C@H]2c2ccc(OCc3ccccc3)cc2)CC1
inactive: all assays above

Cc1cc(C)nc(SCC(=O)Nc2ncc(Cc3cccc4ccccc34)s2)n1
inactive: all assays above

COc1cc(C(=O)NCC2(N(C)C)CCCC2)cc(OC)c1OCc1ccccc1
inactive: all assays above

CNC(=O)[C@@H](c1ccccc1)N1CCc2cc(OC)c(OC)cc2[C@@H]1CCc1ccc(C(F)(F)F)cc1
inactive: all assays above

CN(C)CC#CCCC(=O)C(O)(c1ccccc1)C1CCC1 (stereo not given)
inactive: all assays above

CCOC(=O)c1cnn(-c2ccccc2)c1NC(=O)c1cc2nc(-c3ccco3)cc(C(F)(F)Cl)n2n1
inactive: all assays above

Cc1cn2cc(C(=O)N(C)CCO)cc(NC3CCOc4cccc(C)c43)c2n1 (stereo not given)
inactive: all assays above

C=C1CC2OC(=O)C(=C)C2C(O)/C=C(\C)CCC1O (stereo not given)
inactive: all assays above

CC(C)(C)OC(=O)c1ncn2c1C(C)(C)Nc1ccccc1-2
inactive: all assays above

Cn1ncnc1[C@@H]1c2n[nH]c(=O)c3cc(F)cc(c23)N[C@H]1c1ccc(F)cc1
inactive: all assays above

CC(=O)OC1C(O)CC2(C)C(CCC3(C)C2CC=C2C4C5(CCC(CO[C@@H]6O[C@H](CO)[C@@H](O)[C@H](O)[C@H]6O)(OC5=O)C4(C)O)C(O)CC23C)C1(C)C (stereo not given in full)
inactive: all assays above

c1cc(-c2cnn3cc(-c4ccc(N5CCNCC5)cc4)cnc23)c2cccnc2c1
inactive: all assays above

O=C(CSc1nc2ccccc2c(=O)n1-c1ccccc1)Nc1ccc2c(c1)CCC2
inactive: all assays above

Cc1ccc(CNc2ncnc3ccc(-c4ccc(CO)o4)cc23)o1
inactive: all assays above

CC1(C)CCCC2(C)C1C(=O)C=C(C(=O)O)C2(O)C(=O)O (stereo not given)
inactive: all assays above

CNC(=O)COC(=O)N1CCC(CCc2ccc(Cl)cc2)CC1
inactive: all assays above

CC(C)(C)c1ccc(C(=O)Nc2cc(Cl)c(Br)cc2C(=O)O)cc1
inactive: all assays above

CNC(=O)c1ccc2c(c1)CCO[C@H]2CCN1CCN(c2ccc(OC)cc2)CC1
inactive: all assays above

COc1ccc(C2Oc3c(OC)cc(CCCO)cc3C2COC2OC(CO)C(O)C(O)C2O)cc1OC (stereo not given)
inactive: all assays above

O=C(NCCN1CCN(c2cccc3ccc(O)cc23)CC1)c1ccc(F)cc1
inactive: all assays above

C=C(C)C1=C[C@@]2(C)C(=CC1=O)CC[C@@H](O)[C@@H]2C
inactive: all assays above

C/C=C(/C)C(=O)OC1C=C2C3C(C)C(C)C(OC(=O)C(C)C(C)O)CC3(C)CCC2(C)C2(C)CC(OC(C)=O)C3C(C)(C)C(O)C(=O)CC3(C)C12 (stereo not given)
inactive: all assays above

Cc1ccc(C)c(NC(=O)[C@@H]2CCCN2S(=O)(=O)c2cccc3cccnc23)c1
inactive: all assays above

O=C(Nc1cc(C(F)(F)F)cc(C(F)(F)F)c1)c1cnc(Cl)nc1C(F)(F)F
inactive: all assays above

COc1c(C(O)CC(C)C)ccc2c1C(=O)OCc1cc(C)cc(O)c1O2 (stereo not given)
inactive: all assays above

CCC(C)C(=O)Oc1cc(C)ccc1C1(COC(=O)C(C)C)CO1 (stereo not given)
inactive: all assays above

Cc1noc(-c2ccc(-c3ccc(CC(=O)O)cc3)cc2)c1NC(=O)O[C@H](C)c1ccccc1Cl
inactive: all assays above

COc1ccccc1OCCNCC(O)CCOc1cccc2[nH]c3ccccc3c12 (stereo not given)
inactive: all assays above

C=C1/C(=C/C=C2\CCC[C@]3(C)[C@@H]([C@H](C)/C=C/[C@@H](C)C(C)C)CC[C@@H]23)C[C@@H](O)C[C@@H]1O
inactive: all assays above

CCN(CC)CCCS(=O)(=O)N[C@H](CCc1ccccc1)c1nc(Cc2ccc(Br)cc2)no1
inactive: all assays above
